Screening data deposited in PubChem by National Center for Advancing Translational Sciences (NCATS).
RORg inh: inhibitors of mouse ROR gamma transcriptional activity | P51450 | 5.4% of 310,000 active | Drosophila S2 Gal4-RORgamma UAS-luciferase reporter, 20 h | Potency, µM (highest dose often 53.6 µM), usual class: inhibitors; further: nearly all actives have a fitted effect of over 60% in size
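Drosophila S2 cells stably expressing Gal4-DBD/mouse RORγ fusion under metallothionein promoter plus UAS-luciferase; compound 1 h, then 700 uM CuSO4 induction for 20 h at ambient temperature; inhibition read as reduced luminescence.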
TDP1 cell noCPT: qHTS for Inhibitors of human tyrosyl-DNA phosphodiesterase 1 (TDP1): qHTS in cells in absence of CPT | DT40 Tdp1-/- hTDP1 cells, no CPT, ATP luminescence, 48 h | Potency, µM (top dose mostly 46.2 µM), hits mostly inhibitors | 15% of 420,000 active | AID 686978, 2013; further: nearly all actives have a fitted effect of over 55% in size
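Stably hTDP1-transfected Tdp1-null chicken DT40 cells were treated with library compounds minus camptothecin and grown for at least 48 hr at 37 °C, after which cellular ATP was quantified by luminescence.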
TDP1 cell CPT: DT40-hTDP1 cell growth loss with CPT. chicken DT40 Tdp1-/-;hTDP1 cells + 20 nM CPT, ATP luminescence, 48 h. Potency, µM (doses to about 46.2 µM), hits mostly inhibitors. 12% of 420,000 active. AID 686979; further: nearly all actives have a fitted effect of over 55% in size
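Cell growth measured by CellTiter-Glo luminescence after a minimum 48 h, 37 C compound exposure with 20 nM CPT in Tdp1-knockout DT40 cells stably expressing hTDP1, seeded 400/well; qHTS titration format.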
ELG1 repair inh: inhibitors of ELG1-dependent DNA repair in HEK293T cells | 2.3% of 330,000 active | Potency, µM (top dose mostly 46.1 µM), most hits filed as inhibitors | HEK293T ELG1-luciferase reporter, luminescence, 16 h; DNA damage induced by 5-fluorouridine; further: nearly all actives have a fitted effect of over 55% in size
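5-Fluorouridine DNA damage + compound/DMSO, 2,000 cells/well, 16 h, 37 °C/5% CO2. ONE-Glo, 30 min RT, luminescence. Readout = decrease in reporter signal.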
12-LOX inh: inhibitors of human 12S-lipoxygenase ALOX12; P18054; purified 12hLO, xylenol orange hydroperoxide absorbance; Potency, µM (doses to about 108 µM), most hits filed as inhibitors; 1.1% of 580,000 active
Target sequence (P18054 whole entry, looked up): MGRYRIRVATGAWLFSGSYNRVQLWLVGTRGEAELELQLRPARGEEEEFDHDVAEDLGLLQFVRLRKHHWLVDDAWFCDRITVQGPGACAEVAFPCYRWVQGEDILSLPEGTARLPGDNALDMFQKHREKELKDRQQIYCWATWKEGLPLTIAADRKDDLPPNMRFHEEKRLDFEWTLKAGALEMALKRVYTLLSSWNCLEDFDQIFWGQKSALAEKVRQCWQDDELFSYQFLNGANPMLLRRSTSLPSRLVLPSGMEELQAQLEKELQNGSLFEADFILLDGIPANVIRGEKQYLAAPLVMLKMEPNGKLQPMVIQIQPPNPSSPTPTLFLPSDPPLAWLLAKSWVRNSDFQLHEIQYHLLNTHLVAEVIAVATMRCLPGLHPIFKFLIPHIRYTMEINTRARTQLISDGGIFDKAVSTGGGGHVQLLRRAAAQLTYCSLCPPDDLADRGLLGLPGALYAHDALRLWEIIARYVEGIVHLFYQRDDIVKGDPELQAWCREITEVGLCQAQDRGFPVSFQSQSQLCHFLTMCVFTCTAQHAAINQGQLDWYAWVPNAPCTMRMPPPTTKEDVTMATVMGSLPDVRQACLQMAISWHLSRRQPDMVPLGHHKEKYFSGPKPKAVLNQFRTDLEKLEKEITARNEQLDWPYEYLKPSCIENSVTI
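Purified human 12hLO (150 nM final) in 25 mM Hepes, 0.01% Triton X-100, pH 7.0 was preincubated 15 min at room temperature with compound. Then 40 uM arachidonic acid was added, 30 min. Hydroperoxide was read by Fe-XO absorbance ratio 573/405 nm.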
Gal4-VP16 FLuc: inhibits Gal4-VP16 luciferase reporter, ROR gamma counter-screen; Potency, µM (top dose mostly 53.6 µM), most hits filed as inhibitors; Drosophila S2 Gal4-VP16 UAS-luciferase, luminescence, 20 h; AID 2546; 3.5% of 310,000 active;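 further: Gal4-VP16 expression switched on by copper sulfate through the metallothionein promoter; nearly all actives have a fitted effect of over 50% in size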
Numbers stand for hits; n = inactive; u = inconclusive; x = no result shown; [ ] = another dose, or the depositor's remark. An excerpt weighted towards active compounds, which were near 15% of everything screened. The call rests on the fitted dose curve; in most records, active means well fitted curve in the direction sought with a large enough effect; inconclusive means small, poorly fitted or top-dose-only effect, or another doubt; inactive means no such curve, though single readings can be large; an effect the other way counts as inactive or inconclusive.

SMILES | RORg inh | TDP1 cell noCPT | TDP1 cell CPT | ELG1 repair inh | 12-LOX inh | Gal4-VP16 FLuc
CCCCC(=O)NC(=S)Nc1nnn(CCC)n1 | 0.11µM | 5.8µM | 4.1µM | n | u | 0.56µM
COC(=O)[C@]1(C)N[C@H](c2ccc(SC3CCCCC3)cc2)[C@@H]2C(=O)N(C)C(=O)[C@@H]21 | x | 16µM | u | n | n | x
CC(C)(C)C1=C(C#N)C(c2cccnc2)C(C#N)=C(N)O1 (configuration not stated) | u | u | u | n | u | u
O=C(Nc1cccc(Cl)c1Cl)c1csc([C@H]2C[C@H](O)[C@@H](CO)O2)n1 | x | u | 15µM | x | n | x
O=[N+]([O-])c1ccc(/C=C/c2ccc([N+](=O)[O-])cc2)cc1 | x | x | x | x | n | x
Cn1c(=O)c(C(=O)CSc2ccccc2)c(N)n(Cc2ccccc2)c1=O | n | n | n | u | n | n
CC1CCN(c2nc(-c3ccncc3)nc3ccccc23)CC1 | 11µM | u | u | u | u | u
CN(c1ccc(OCC(=O)Nc2ccc(S(N)(=O)=O)cc2)cc1)S(=O)(=O)c1ccc(F)cc1 | x | u | u | x | n | x
COc1cccc(-c2n[nH]c3c2CC(=O)N(Cc2ccccc2)C3)c1 | x | x | x | x | n | x
COc1ccc(CC(=O)Nc2cccc(-c3nnc(-c4cccc(C)c4)o3)c2)cc1OC | u | 23.1µM | u | 2.91µM | u | 7.94µM
COc1ccccc1NC(=O)C1CCC(CNS(=O)(=O)c2ccc3c(c2)CC(C)N3C(C)=O)CC1 (configuration not stated) | x | 10µM | 10µM | x | n | x
N#Cc1ccccc1CSCCNC(=O)Nc1cccnc1 | x | x | x | x | n | x
CCOc1ccc(NC(=O)Cn2c(=O)n(-c3ccccc3)c(=O)c3ccc(C(=O)NCc4ccc5c(c4)OCO5)cc32)cc1 | x | 20.6µM | 20.6µM | x | n | x
Nc1ccc2cccc(O)c2c1 | x | 13µM | u | x | n | x
COc1ccc(-c2nc3c(C)cc(Br)cn3c2CC(C)(C)C)cc1OC | x | n | n | x | 31.6µM | x
Cc1ccc(C(=O)OCC(=O)c2ccco2)s1 | x | x | x | x | 32µM | x
COc1ccc2c(-c3cc4ccc(OCc5ccc(F)cc5)cc4oc3=O)cc(=O)oc2c1 | n | 12µM | 7.3µM | n | n | n
CCNC(=O)NC(=O)C(C)Sc1nnc(-c2cccc(C)c2)n1CCOC (configuration not stated) | x | x | x | x | n | x
Cc1ccc(Cn2c(C)c(CNC(C)c3ccccc3)c(C(=O)O)c2C)cc1 (configuration not stated) | x | 26µM | u | x | n | x
O=C(CC1CCCCC1)Nc1ccc(-c2ccc3nncn3n2)cc1 | n | 18.4µM | u | n | n | n
CCC(C(=O)NCCCN1CCCCCC1)n1nc(C)c2sc3ccccc3c2c1=O (configuration not stated) | n | n | n | n | n | n
CCCc1ccc(-c2cc(C(=O)NCCCn3ccnc3)c3ccccc3n2)cc1 | x | x | x | x | n | x
CC1(CCCCc2ccccc2)COc2ccc(C(=O)Nc3cccnc3)cc2N1 (configuration not stated) | x | x | x | x | n | x
COc1ccccc1CN1C(=O)COC[C@@H]1[C@H](O)c1ccc(NC(=O)c2ccccc2)cc1 | x | x | x | x | n | x
O=C(NC1CCCCC1)C(c1ccnc2ccccc12)n1c(=O)c(-c2cc3ccccc3[nH]2)nc2ccccc21 (configuration not stated) | x | 15µM | u | x | u | x
SMILES | RORg inh | TDP1 cell noCPT | TDP1 cell CPT | ELG1 repair inh | 12-LOX inh | Gal4-VP16 FLuc
CCc1ccccc1NC(=O)CNC(=O)Cn1c(=O)n(CC)c2ccccc21 | x | x | x | x | n | x
CCOC(=O)CN(C(=O)CSc1nnc2c(n1)[nH]c1ccc(F)cc12)c1ccccc1 | n | u | 21µM | u | n | n
CCc1ccc(C2=C(C)C(=NCC(=O)Nc3cccc(Cl)c3C)NS2(=O)=O)cc1 | x | x | x | x | n | x
CCOc1ccc(C(=O)N2CCC3(CC2)CC(O)CCO3)cc1 (configuration not stated) | x | x | x | x | n | x
COc1cccc(-n2nnc3c(=O)n(C/C=C/c4ccccc4)cnc32)c1 | n | n | n | n | n | n
COc1ccc(OC)c(NC(=O)c2ncoc2-c2cccc(Cl)c2)c1 | x | x | x | x | n | x
CC(C)C(=O)N/N=C/c1cccs1 | x | x | x | x | n | x
CCCOC(=O)c1ccc(Oc2c(C)oc3cc(OC(=O)N4CCOCC4)ccc3c2=O)cc1 | x | x | x | x | n | x
Oc1cc(-c2ccccc2)c2ccccc2c1 | n | u | 18µM | n | u | n
COc1ccc(S(=O)(=O)Cc2ccc(C(=O)NCc3cccnc3)o2)cc1 | n | u | u | 15µM | n | n
O=C(Nc1nc2ccc(S(=O)(=O)N3CCCC3)cc2s1)C1CCCCC1 | n | 4.6µM | 2.6µM | u | n | n
COc1ccc(N2CCN(C(=O)c3ccc(NC(=O)c4nsc5ccccc45)cc3)CC2)cc1 | x | u | u | x | n | x
COc1ccc(N2N=NN(C(C)C)C2=C(Cl)c2nnnn2-c2ccc(OC)cc2)cc1 | x | 8.2µM | 5.8µM | x | u | x
